# Data as given in the supplement of paper PMC10849652.
# The full data set covers some 8,800 targets. This sample favours those with a hit. About 0.5% of all pairs of compound and target were hits. A number with no mark means an inactive call.
# Assays:
# Assay in all cases: log2 fold change, soluble protein after heating vs DMSO (PISA); higher = thermal stabilisation; K562 lysate, 10 uM; active = over 0.2 and 3.5 SD of the protein, either way, in both replicates (recomputed)
# nilotinib = compound: Cc1cn(-c2cc(NC(=O)c3ccc(C)c(Nc4nccc(-c5cccnc5)n4)c3)cc(C(F)(F)F)c2)cn1 [nilotinib]
# Method in brief: (§1)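 K562 pellets were dounce-homogenised in PBS pH 7.4 with 1 mM MgCl2, and the crude extract at 1 mg/mL protein was treated with 10 μM compound for 30 min. Aliquots were heated for 3 min across 48°C-58°C, pooled, and brought to 0.5% NP-40 at 4°C; soluble protein was the supernatant after 21,000xg for 90 min. Soluble protein was quantified by TMTpro 16plex LC-MS/MS with channel sums equalised, and reported as log2 fold change in thermal stability against DMSO controls, with values from duplicates.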
# [1] = compound: Cc1nc(Nc2n[nH]c3c2CN(C(=O)N[C@H](CN(C)C)c2ccccc2)C3(C)C)c2sccc2n1
# Method in brief: as §1
# dasatinib = compound: Cc1nc(Nc2ncc(C(=O)Nc3c(C)cccc3Cl)s2)cc(N2CCN(CCO)CC2)n1 [dasatinib]
# Method in brief: as §1
# [2] = compound: Cc1ncc(-c2ccnc(Nc3ccc(S(C)(=O)=O)cc3)n2)n1C(C)C
# Method in brief: as §1
# [3] = compound: Cn1cc(-c2ccc3c(c2)CCN3C(=O)Cc2cccc(C(F)(F)F)c2)c2c(N)ncnc21
# Method in brief: as §1
# quisinostat = compound: Cn1cc(CNCC2CCN(c3ncc(C(=O)NO)cn3)CC2)c2ccccc21 [quisinostat]
# Method in brief: as §1
# tipifarnib = compound: Cn1cncc1[C@@](N)(c1ccc(Cl)cc1)c1ccc2c(c1)c(-c1cccc(Cl)c1)cc(=O)n2C [tipifarnib]
# Method in brief: as §1
# [4] = compound: NC(=O)Nc1cc(-c2cccc(F)c2)sc1C(=O)N[C@H]1CCCNC1
# Method in brief: as §1
# [5] = compound: NC(=O)c1cnc(N[C@@H]2CCCC[C@@H]2N)nc1Nc1cccc(-n2nccn2)c1
# Method in brief: as §1
# [6] = compound: NC1(c2ccc(-c3nc4ccn5c(=O)[nH]nc5c4cc3-c3ccccc3)cc2)CCC1
# Method in brief: as §1
# UniProt P14314, sequence (P14314 whole entry, looked up): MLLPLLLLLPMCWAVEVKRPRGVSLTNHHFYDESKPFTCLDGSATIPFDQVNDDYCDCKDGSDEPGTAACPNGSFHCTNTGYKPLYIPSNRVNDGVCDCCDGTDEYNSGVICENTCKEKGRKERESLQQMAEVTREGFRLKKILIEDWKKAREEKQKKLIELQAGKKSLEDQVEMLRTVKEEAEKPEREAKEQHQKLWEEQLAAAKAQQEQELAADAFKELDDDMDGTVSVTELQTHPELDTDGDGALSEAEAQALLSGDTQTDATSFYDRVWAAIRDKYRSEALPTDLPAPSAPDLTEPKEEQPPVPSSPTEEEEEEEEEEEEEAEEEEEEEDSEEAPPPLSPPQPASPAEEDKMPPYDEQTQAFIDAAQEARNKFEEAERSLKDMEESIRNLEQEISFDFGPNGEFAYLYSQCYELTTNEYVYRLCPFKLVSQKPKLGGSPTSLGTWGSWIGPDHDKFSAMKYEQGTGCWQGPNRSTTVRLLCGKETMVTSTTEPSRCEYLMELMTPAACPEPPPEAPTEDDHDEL
# UniProt P49643, sequence (P49643 whole entry, looked up): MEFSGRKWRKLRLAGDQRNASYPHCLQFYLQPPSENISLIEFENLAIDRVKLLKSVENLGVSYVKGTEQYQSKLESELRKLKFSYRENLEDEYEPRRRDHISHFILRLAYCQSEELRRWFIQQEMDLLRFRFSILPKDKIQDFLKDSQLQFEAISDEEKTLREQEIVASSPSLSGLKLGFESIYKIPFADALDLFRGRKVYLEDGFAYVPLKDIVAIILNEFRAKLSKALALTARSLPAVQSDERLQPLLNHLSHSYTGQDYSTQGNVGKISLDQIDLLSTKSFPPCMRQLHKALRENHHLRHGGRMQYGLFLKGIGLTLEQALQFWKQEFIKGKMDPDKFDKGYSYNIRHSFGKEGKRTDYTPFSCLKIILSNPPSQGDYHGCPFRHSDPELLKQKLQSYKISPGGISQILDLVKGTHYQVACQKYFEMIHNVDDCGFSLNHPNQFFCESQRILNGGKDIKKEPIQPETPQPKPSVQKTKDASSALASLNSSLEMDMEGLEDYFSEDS
# UniProt Q14289, sequence (Q14289 whole entry, looked up): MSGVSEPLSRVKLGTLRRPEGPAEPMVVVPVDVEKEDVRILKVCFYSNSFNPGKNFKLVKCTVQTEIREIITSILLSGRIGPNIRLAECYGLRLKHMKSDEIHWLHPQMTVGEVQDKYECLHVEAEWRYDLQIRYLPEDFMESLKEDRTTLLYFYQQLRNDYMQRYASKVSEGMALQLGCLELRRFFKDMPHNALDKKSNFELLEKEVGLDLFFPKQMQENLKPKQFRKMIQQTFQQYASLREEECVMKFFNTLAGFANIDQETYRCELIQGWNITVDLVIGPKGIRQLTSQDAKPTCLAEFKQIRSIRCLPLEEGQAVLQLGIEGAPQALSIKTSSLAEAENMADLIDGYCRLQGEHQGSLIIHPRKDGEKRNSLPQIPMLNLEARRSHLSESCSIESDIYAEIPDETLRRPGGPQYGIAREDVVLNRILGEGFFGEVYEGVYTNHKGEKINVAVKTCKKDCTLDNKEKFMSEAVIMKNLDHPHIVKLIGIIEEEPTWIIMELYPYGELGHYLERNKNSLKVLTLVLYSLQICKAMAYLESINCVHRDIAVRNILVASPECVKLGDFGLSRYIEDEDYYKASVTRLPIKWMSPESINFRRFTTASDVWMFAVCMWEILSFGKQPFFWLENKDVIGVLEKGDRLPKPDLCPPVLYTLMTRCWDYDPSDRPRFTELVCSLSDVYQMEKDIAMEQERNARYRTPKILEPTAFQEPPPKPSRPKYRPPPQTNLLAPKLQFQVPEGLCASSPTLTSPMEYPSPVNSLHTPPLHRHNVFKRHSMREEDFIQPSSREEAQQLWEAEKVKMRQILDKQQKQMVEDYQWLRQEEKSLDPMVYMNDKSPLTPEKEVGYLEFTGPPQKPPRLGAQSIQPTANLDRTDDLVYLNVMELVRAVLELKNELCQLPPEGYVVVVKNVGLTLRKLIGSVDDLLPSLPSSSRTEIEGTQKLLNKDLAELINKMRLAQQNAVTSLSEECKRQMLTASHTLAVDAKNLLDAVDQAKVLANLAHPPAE
# UniProt P06454, sequence (P06454 whole entry, looked up): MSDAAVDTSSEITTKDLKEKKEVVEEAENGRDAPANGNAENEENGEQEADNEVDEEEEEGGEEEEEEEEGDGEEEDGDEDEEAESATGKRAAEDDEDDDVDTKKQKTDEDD
# UniProt P11309, sequence (P11309 whole entry, looked up): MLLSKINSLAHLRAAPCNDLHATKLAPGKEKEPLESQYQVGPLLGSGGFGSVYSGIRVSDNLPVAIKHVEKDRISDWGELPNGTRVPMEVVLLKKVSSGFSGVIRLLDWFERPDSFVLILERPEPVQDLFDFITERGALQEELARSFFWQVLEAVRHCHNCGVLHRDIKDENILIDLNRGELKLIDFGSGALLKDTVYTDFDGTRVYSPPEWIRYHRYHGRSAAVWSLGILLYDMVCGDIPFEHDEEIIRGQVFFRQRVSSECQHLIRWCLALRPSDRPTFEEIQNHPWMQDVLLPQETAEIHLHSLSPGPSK
# UniProt P53350, sequence (P53350 whole entry, looked up): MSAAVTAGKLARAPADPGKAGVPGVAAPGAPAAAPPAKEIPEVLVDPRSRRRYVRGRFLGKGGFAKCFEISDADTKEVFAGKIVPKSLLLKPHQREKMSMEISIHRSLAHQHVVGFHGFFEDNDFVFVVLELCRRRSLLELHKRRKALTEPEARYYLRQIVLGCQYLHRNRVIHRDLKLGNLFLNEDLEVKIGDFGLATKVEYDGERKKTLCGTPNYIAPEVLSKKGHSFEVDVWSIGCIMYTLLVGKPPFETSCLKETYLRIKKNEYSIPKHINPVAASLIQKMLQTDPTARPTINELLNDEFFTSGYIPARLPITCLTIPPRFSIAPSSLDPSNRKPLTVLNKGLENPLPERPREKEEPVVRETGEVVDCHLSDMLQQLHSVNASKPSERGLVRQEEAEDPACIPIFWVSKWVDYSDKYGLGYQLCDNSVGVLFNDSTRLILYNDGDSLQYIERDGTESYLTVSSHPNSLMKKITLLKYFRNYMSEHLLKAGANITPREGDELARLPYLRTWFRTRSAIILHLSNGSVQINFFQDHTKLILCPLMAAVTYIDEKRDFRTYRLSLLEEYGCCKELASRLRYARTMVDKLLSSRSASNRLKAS
# UniProt Q16875, sequence (Q16875 whole entry, looked up): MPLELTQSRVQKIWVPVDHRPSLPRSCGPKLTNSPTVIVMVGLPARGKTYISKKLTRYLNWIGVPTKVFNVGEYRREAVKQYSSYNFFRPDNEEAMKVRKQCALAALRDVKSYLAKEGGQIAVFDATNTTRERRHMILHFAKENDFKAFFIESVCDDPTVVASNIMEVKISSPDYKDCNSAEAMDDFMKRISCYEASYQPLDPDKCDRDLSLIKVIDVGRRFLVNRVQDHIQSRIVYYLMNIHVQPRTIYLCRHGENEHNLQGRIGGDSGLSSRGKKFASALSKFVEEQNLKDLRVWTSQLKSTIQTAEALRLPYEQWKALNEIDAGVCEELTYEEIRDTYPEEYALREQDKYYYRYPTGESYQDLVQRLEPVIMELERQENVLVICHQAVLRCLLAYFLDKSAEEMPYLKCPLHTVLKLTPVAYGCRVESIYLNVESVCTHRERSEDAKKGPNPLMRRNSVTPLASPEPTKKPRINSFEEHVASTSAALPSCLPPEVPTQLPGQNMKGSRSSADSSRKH
# UniProt Q9BUL8, sequence (Q9BUL8 whole entry, looked up): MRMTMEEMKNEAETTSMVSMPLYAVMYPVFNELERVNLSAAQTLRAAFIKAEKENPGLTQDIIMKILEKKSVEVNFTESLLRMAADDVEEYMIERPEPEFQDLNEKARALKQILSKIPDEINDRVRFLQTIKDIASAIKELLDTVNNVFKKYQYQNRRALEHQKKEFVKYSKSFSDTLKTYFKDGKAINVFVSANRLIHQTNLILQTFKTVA
# UniProt P49642, sequence (P49642 whole entry, looked up): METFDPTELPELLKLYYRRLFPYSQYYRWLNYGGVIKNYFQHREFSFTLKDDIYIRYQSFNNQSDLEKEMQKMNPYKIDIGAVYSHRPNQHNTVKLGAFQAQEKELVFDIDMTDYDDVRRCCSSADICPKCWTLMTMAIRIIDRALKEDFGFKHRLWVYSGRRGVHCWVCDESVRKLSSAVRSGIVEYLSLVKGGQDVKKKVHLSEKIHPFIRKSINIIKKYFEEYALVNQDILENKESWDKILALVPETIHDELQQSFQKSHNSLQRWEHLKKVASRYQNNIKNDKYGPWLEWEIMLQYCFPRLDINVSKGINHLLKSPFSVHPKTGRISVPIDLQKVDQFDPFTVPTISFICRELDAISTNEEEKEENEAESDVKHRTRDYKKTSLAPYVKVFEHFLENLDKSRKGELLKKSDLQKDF
# UniProt O00625, sequence (O00625 whole entry, looked up): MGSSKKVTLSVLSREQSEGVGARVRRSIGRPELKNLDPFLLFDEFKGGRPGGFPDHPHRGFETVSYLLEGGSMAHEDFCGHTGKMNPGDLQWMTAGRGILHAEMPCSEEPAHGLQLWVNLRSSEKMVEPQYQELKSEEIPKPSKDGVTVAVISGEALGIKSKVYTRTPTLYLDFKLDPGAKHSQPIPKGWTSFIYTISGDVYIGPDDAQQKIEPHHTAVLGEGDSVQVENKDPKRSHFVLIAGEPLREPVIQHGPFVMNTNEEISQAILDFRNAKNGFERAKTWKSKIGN
# UniProt Q12972, sequence (Q12972 whole entry, looked up): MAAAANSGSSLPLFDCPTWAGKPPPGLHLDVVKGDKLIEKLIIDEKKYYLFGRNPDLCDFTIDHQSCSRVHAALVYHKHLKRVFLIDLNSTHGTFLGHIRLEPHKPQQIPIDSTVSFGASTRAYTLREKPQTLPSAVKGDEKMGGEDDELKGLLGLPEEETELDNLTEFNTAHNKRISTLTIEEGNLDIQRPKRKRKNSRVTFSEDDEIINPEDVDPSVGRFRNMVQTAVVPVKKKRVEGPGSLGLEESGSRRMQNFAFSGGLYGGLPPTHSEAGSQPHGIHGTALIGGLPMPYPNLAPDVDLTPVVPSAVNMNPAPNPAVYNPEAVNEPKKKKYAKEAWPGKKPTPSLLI
Target,log2 fold change (nilotinib),log2 fold change [1],log2 fold change (dasatinib),log2 fold change [2],log2 fold change [3],log2 fold change (quisinostat),log2 fold change (tipifarnib),log2 fold change [4],log2 fold change [5],log2 fold change [6]
PUS1 (UniProt Q9Y606),0.005,-0.042,-0.01,0.01,0.018,-0.058,0.018,0.043,0.036,-0.023
PTK2B (UniProt Q14289),0.011,0.109,0.041,0.026,0.059,-0.122,-0.067,0.377 (active),0.072,-0.04
POLB (UniProt P06746),0.035,-0.013,0,-0.026,0.008,-0.028,0.002,0.022,0.012,-0.053
PTMA (UniProt P06454),0.008,-0.046,0.056,0.019,-0.025,0.047,0.045,0.017,0.032,-0.006
PWP1 (UniProt Q13610),-0.016,0.009,0.065,0.005,0.048,0.068,0.017,-0.005,-0.003,0.036
PKP3 isoform 2 (UniProt Q9Y446),-0.034,-0.021,0,-0.039,-0.001,-0.012,0.007,-0.051,-0.021,0.02
PI4K2A (UniProt Q9BTU6),0.009,0.03,-0.036,0.207 (active),-0.024,0.01,-0.064,0.071,0.49 (active),-0.004
PPP1R8 (UniProt Q12972),0.004,-0.011,0.03,0.034,0.025,-0.023,0.013,-0.007,0.01,-0.024
POLR2F (UniProt P61218),0.023,-0.019,0.274,0.107,-0.015,-0.034,0.015,0.008,-0.052,-0.021
PIM1 isoform 2 (UniProt P11309),0.059,-0.025,-0.033,0.063,0.112,-0.085,0.061,0.038,–,-0.146
PFKFB3 isoform 4 (UniProt Q16875),0.018,-0.023,-0.088,-0.021,0.075,-0.012,0.01,-0.025,-0.192,-0.001
PRKCSH (UniProt P14314),0.01,0.016,0.037,0.041,-0.003,0.088,0.008,-0.006,-0.004,0.036
PRKCA (UniProt P17252),-0.008,0.227,-0.028,0.095,-0.056,-0.035,0,-0.067,0.408 (active),-0.006
PLK1 (UniProt P53350),0.014,-0.073,-0.004,0.008,-0.015,-0.021,0.032,-0.193,-0.043,0.01
PRAME (UniProt P78395),0.028,0.005,-0.004,0.001,-0.017,-0.081,-0.007,0.053,-0.01,-0.006
PDCD10 (UniProt Q9BUL8),0.006,0.121,0.077,0.03,0.013,-0.053,-0.005,0.114,-0.018,0.004
PIR (UniProt O00625),0.011,-0.011,0.027,0.012,0.023,0.011,0.005,0.02,-0.009,-0.046
PHLDB1 (UniProt Q86UU1),-0.035,-0.012,0.002,-0.006,-0.046,-0.243,-0.003,0.028,-0.036,0.004
PYURF (UniProt Q96I23),-0.03,0.051,0.002,0.004,0.048,0.011,-0.009,-0.075,-0.064,-0.006
PRKCB isoform 2 (UniProt P05771),-0.014,0.256 (active),-0.06,-0.093,-0.007,0.017,-0.038,-0.416 (active),0.181,-0.037
PPP3CA isoform 2 (UniProt Q08209),0.241 (active),0.121,0.027,-0.082,-0.03,-0.051,0.037,0.048,-0.005,-0.002
PRIM1 (UniProt P49642),0,-0.011,-0.05,-0.006,0.019,0.014,-0.022,0.028,0.001,-0.031
PRIM2 (UniProt P49643),0.052,0.007,-0.038,-0.012,0.02,-0.027,-0.037,0.018,-0.001,-0.021
PLXNB2 (UniProt O15031),-0.052,0.019,-0.036,0.013,0.003,0.016,-0.017,0.042,-0.024,-0.006
PDF (UniProt Q9HBH1),0.014,0.002,-0.037,0.02,0.067,-0.064,-0.012,0.022,-0.034,0.056
PRMT7 (UniProt Q9NVM4),0.039,-0.01,0.032,-0.029,-0.032,-0.041,-0.011,0.023,0.028,0.025
PCBD2 (UniProt Q9H0N5),0.01,-0.045,0.011,-0.063,0.051,-0.08,-0.101,0.033,0.069,-0.066
PIP4P2 (UniProt Q8N4L2),0.287 (active),-0.073,-0.171,-0.015,-0.048,0.035,-0.148,-0.016,0.121,-0.007
POLD1 (UniProt P28340),0.029,-0.004,-0.023,-0.011,0.011,0.01,-0.011,0.015,0.006,0.003
